Drawing on PubChem BioAssay (NCATS), this text covers parasite growth, % of control (lower = inhibition) for 40 molecules.

The experiment is described as follows: qHTS profiling of the MIPE4 collection as inhibitors of Plasmodium falciparum (DD2) proliferation (Rep 2) (AID 743346). The following applies: P. falciparum Dd2 in erythrocytes, SYBR Green DNA, 72 h; at 28.5 µM unless noted. The source says: Plasmodium falciparum is a virulent malarial parasite that kills 1-2 million people worldwide each year. Transmitted by mosquitoes, the sporozoite form of the parasite enters the blood stream to infect hepatocytes, where they become merozoites that infect red blood cells (erythrocytes). Within erythrocytes, merozoites begin a […] cycle of growth and division, after which the parasite is released to infect new red blood cells. Gametocytes, which form within erythrocytes as well, circulate in the bloodstream and are ingested by the mosquito, thereby completing the life cycle. To profile malarial isolates for differential chemical responses and to identify inhibitors of malarial growth, an assay that measures P. falciparum growth and replication within erythrocytes was employed. This assay uses a DNA binding fluorescent dye (SYBR Green) to detect parasite DNA following cell lysis. Because mature erythrocytes lack DNA, only Plasmodium-derived DNA is detected.
The SYBR Green viability assay was adapted from a method described previously (Plouffe et al., 2008). For screening 3 ul culture medium was dispensed into 1536 well black clear bottom plates (Aurora Biotechnologies) using a Multidrop Combi (Thermo Fisher Scientific Inc.), 23 nL compounds in DMSO were added by a pin tool (Kalypsys), and 5 ul of erythrocytes infected with P. falciparum (0.3% parasitemia, 2.5% hematocrit final concentration) were added. The plates were incubated at 37 C in a humidified incubator in 5% CO2 for 72 h, and 2 ul lysis buffer (20 mM Tris HCl, 10 mM EDTA, 0.16% saponin, 1.6% triton X, 10X SYBR Green I supplied as 10,000X […] by Invitrogen) was added to each well. The plates were mixed for 25 sec with gentle shaking and incubated overnight at room temperature in the dark. The following morning, fluorescence intensity at 485(14) nm excitation and 535(25) nm emission wavelengths was measured on an EnVision (Perkin Elmer) plate reader. Plate reads were normalized relative to the control inhibitor (0.29 uM artemisinin) and vehicle (DMSO) wells present on each plate and then corrected by an algorithm using vehicle-only control plates at the beginning and end of the compound plate stack.
In the case of `CO[C@H]1/C=C\O[C@@]2(C)Oc3c(C)c(O)c4c(O)c(c5c(nc6cc(C)ccn65)c4c3C2=O)NC(=O)C(C)=CC=C[C@H](C)[C@H](O)[C@@H](C)[C@@H](O)[C@@H](C)[C@H](OC(C)=O)[C@H]1C`, the parasite growth, % of control (lower = inhibition) was determined as 7.3%.

Regarding `CCC(=O)NCC[C@@H]1CCc2ccc3c(c21)CCO3`, the parasite growth, % of control (lower = inhibition) came out at 71.2%.

As for `CC1(C)CC(=O)c2c(C(F)(F)F)nn(-c3ccc(C(N)=O)c(NC4CCC(O)CC4)c3)c2C1` (stereo not given), the parasite growth, % of control (lower = inhibition) was 13%.

`COc1cc(F)c(C(C)C)cc1-c1ccc(C(F)(F)F)cc1CN1C(=O)O[C@H](c2cc(C(F)(F)F)cc(C(F)(F)F)c2)[C@@H]1C`: the parasite growth, % of control (lower = inhibition) came out at 31.9%.

Take `NC(=O)c1ccc(N(C(N)=O)c2c(F)cccc2F)nc1-c1ccc(F)cc1F`: the parasite growth, % of control (lower = inhibition) worked out at 59.1%.

As to `CCOC(=O)N1CCN([N+]([O-])=NOc2cc(ON=[N+]([O-])N3CCN(C(=O)OCC)CC3)c([N+](=O)[O-])cc2[N+](=O)[O-])CC1`, the parasite growth, % of control (lower = inhibition) worked out at 49.8%.

Take `Cc1cnc(-c2cc(N3CCN(C(=O)CCS(C)(=O)=O)CC3)ncc2Cl)c(C)c1`: the parasite growth, % of control (lower = inhibition) amounted to 110%.

`C=CCc1cccc(C=NNC(=O)CN2CCN(Cc3ccccc3)CC2)c1O`: the parasite growth, % of control (lower = inhibition) came out at 19.3%.

Consider `Oc1cc(O)cc(C=Cc2ccc(O)c(O)c2)c1`, for which the parasite growth, % of control (lower = inhibition) turned out to be 32.1%.

As for `Cc1cccc(Nc2nc(N[C@@H]3CCCC[C@H]3N)ncc2C(N)=O)c1`, the parasite growth, % of control (lower = inhibition) was 7.28%.

In the case of `CC(C)CN(C[C@@H](O)[C@H](Cc1ccccc1)NC(=O)O[C@H]1CO[C@H]2OCC[C@H]21)S(=O)(=O)c1ccc(N)cc1`, the parasite growth, % of control (lower = inhibition) worked out at 101%.

As to `CCNC(=O)[C@H]1O[C@@H](n2cnc3c(N)nc(NCCc4ccc(CCC(=O)O)cc4)nc32)[C@H](O)[C@H]1O`, the parasite growth, % of control (lower = inhibition) amounted to 116%.

On to `Cc1cc2nc3c(=O)[nH]c(=O)nc-3n(CC(O)C(O)C(O)CO)c2cc1C` (stereo not given), for which the parasite growth, % of control (lower = inhibition) is 22.3%.

As for `CO[C@H]1C=CO[C@@]2(C)Oc3c(C)c(O)c4c(O)c(c(C=NN5CCN(C)CC5)c(O)c4c3C2=O)NC(=O)C(C)=CC=C[C@H](C)[C@H](O)[C@@H](C)[C@@H](O)[C@@H](C)[C@H](OC(C)=O)[C@H]1C`, the parasite growth, % of control (lower = inhibition) turned out to be 10.3% [at 5.51 µM].

Turning to `CCCCC(C=O)NC(=O)C(CC(C)C)NC(=O)OCc1ccccc1` (stereo not given), the parasite growth, % of control (lower = inhibition) came to 9.29%.

In the case of `O=C1C(CCC(O)c2ccc(F)cc2)C(c2ccc(O)cc2)N1c1ccc(F)cc1` (stereo not given), the parasite growth, % of control (lower = inhibition) was determined as 36.6%.

Consider `OC[C@H]1O[C@@H](O[C@H]2[C@@H](O)[C@@](O)(CO)O[C@@H]2CO)[C@H](O)[C@@H](O)[C@@H]1O`, for which the parasite growth, % of control (lower = inhibition) came to 79.8%.

For the molecule `CCCCC(C)(C)[C@H](O)C=C[C@H]1[C@H](O)CC(=O)[C@H]1CC=CCCCC(=O)O`, the parasite growth, % of control (lower = inhibition) was found to be 39.2%.

`C[C@@]1(C(=O)Nc2ccc(F)nc2)CCCN1c1nc(Nc2cc(C3CC3)[nH]n2)c2cccn2n1`: the parasite growth, % of control (lower = inhibition) is 23.8%.

For the molecule `CC(C)C[C@@H](C(=O)N[C@H](C(=O)OC1CCCC1)c1ccccc1)[C@H](O)C(=O)NO`, the parasite growth, % of control (lower = inhibition) worked out at 29%.

As to `CO[C@H]1O[C@@H]2O[C@@]3(C)CC[C@@H]4[C@@H](C)CC[C@@H]([C@H]1C)[C@@]24OO3`, the parasite growth, % of control (lower = inhibition) was found to be 9.94%.

`CC[C@H]1OC(=O)[C@H](C)[C@@H](O[C@H]2C[C@@](C)(OC)[C@@H](O)[C@H](C)O2)[C@H](C)[C@@H](O[C@@H]2O[C@H](C)C[C@H](N(C)C)[C@H]2O)[C@](C)(O)C[C@H](C)C(=NOCOCCOC)[C@H](C)[C@@H](O)[C@]1(C)O`: the parasite growth, % of control (lower = inhibition) was determined as 47.3%.

Regarding `COc1c(C)c2c(c(O)c1CC=C(C)CCC(=O)O)C(=O)OC2`, the parasite growth, % of control (lower = inhibition) worked out at 13.7%.

As for `O=C(O)CCNc1cc(N2CCc3ccccc3CC2)nc(-c2ccccn2)n1`, the parasite growth, % of control (lower = inhibition) worked out at 20.6%.

As to `NCc1c[nH]c(=S)n1[C@H]1CCc2c(F)cc(F)cc2C1`, the parasite growth, % of control (lower = inhibition) was determined as 13.8%.

In the case of `CNC(=O)[C@H](CC1=CN=C2C=CCC=C12)NC(=O)[C@@H](CC(=O)NO)CC(C)C`, the parasite growth, % of control (lower = inhibition) was 26.7%.

On to `COc1cc(Nc2nc3ccccc3nc2NS(=O)(=O)c2ccc(NC(=O)c3ccc(C)c(OC)c3)cc2)cc(OC)c1`, for which the parasite growth, % of control (lower = inhibition) is 32.8%.

Consider `CC(=O)OCC(=O)[C@@]1(O)CC[C@H]2[C@@H]3CCC4=CC(=O)C=C[C@]4(C)[C@@H]3[C@@H](O)C[C@@]21C`, for which the parasite growth, % of control (lower = inhibition) is 81.3%.

In the case of `C[C@]12C=CC(=O)C=C1CC[C@@H]1[C@@H]2[C@@H](O)C[C@@]2(C)[C@@H]1CC[C@]2(O)C(=O)CO`, the parasite growth, % of control (lower = inhibition) amounted to 86.4%.

For `COc1nccc(-c2c(-c3ccc(F)cc3)ncn2C2CCNCC2)n1`, the parasite growth, % of control (lower = inhibition) came to 41%.

`CC(O)=C(C#N)C(=O)Nc1ccc(C(F)(F)F)cc1`: the parasite growth, % of control (lower = inhibition) was 63.9%.

Take `O=C(c1ccc(C(=O)N2CCC(N3CCCC3)CC2)c(Nc2ccccc2)c1)N1CCC(N2CCCC2)CC1`: the parasite growth, % of control (lower = inhibition) was determined as 33.2%.

Turning to `C#C[C@]1(O)CC[C@H]2[C@H]3CCc4cc(OC)ccc4[C@H]3CC[C@@]21C`, the parasite growth, % of control (lower = inhibition) came out at 90.2%.

Regarding `COc1ccc(CCN(C)CCCOc2ccc(S(=O)(=O)c3[nH]c4ccccc4c3C(C)C)cc2)cc1OC`, the parasite growth, % of control (lower = inhibition) was determined as 16.3%.

For the molecule `CN(C)N=Nc1nc[nH]c1C(N)=O`, the parasite growth, % of control (lower = inhibition) came to 87.6%.

With `CC(C)C[C@@H](N)[C@H](O)C(=O)N[C@H](C(=O)N[C@H](C(=O)N[C@@H](CC(=O)O)C(=O)O)C(C)C)C(C)C`, the parasite growth, % of control (lower = inhibition) came to 127%.

In the case of `C=CC(=O)Nc1cccc(Sc2nc(Nc3ccc(N4CCN(C)CC4)cc3)ncc2Cl)c1`, the parasite growth, % of control (lower = inhibition) is 6.26%.

`CCN1CCN(c2ccc(Nc3cc(N(C)C(=O)Nc4c(Cl)c(OC)cc(OC)c4Cl)ncn3)cc2)CC1`: the parasite growth, % of control (lower = inhibition) came out at 8.62%.

For the molecule `O=C(Nc1ncc(SCCN2CCCC2)s1)[C@]1(c2ccc(S(=O)(=O)C3CC3)cc2)C[C@@H]1C1CCCCC1`, the parasite growth, % of control (lower = inhibition) came to 20.2%.

Turning to `C[C@H](c1ccc(F)cc1CCCC(=O)O)N(c1cc(F)ccc1F)S(=O)(=O)c1ccc(Cl)cc1`, the parasite growth, % of control (lower = inhibition) stood at 35.7%.
